Data from PubChem BioAssay AID1159580 (chemical genetic matrix, 2015).
Hit rate of the full screen: of about 5,500 compounds, about 2,000 (36%) were called active. Not shown: some 18% with an inconclusive outcome. No stated cut-off is given here; in the data, active means normalized growth mostly below about 0.91 (no sharp cut-off); inconclusive means no clear call, values can overlap the other calls; inactive means mostly above about 0.92. The list shows a part of the results.

Experiment: chemical genetic growth profiling, strain panel (AID 1159580);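 further: tested at 20 µM; growth read once vehicle control cultures reached saturation at 30 °C; 1 = growth at the plate median or of vehicle wells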
Conditions: S. cerevisiae deletion strains, growth OD
[1] = locus YAL013W, strain DEP1, stronger effect = lower value
[2] = locus YDR150W, strain NUM1, stronger effect = lower value
[3] = locus YGR229C, strain SMI1, stronger effect = lower value
[4] = locus YJR075W, strain HOC1, stronger effect = lower value
[5] = locus YMR263W, strain SAP30, stronger effect = lower value
[6] = locus YMR307W, strain GAS1, stronger effect = lower value
[7] = locus YNL322C, strain KRE1, stronger effect = lower value
[8] = locus YPL241C, strain CIN2, stronger effect = lower value

Measured: normalized growth

CC1(C)CCC=[N+]1[O-]
inactive: [1] 1 | locus YAL040C, strain CLN3, stronger effect = lower value 1.04 | locus YCL061C, strain MRC1 (second series), stronger effect = lower value 1.01 | [2] 1 | locus YDR363W, strain ESC2, stronger effect = lower value 1.02 | locus YER002W, strain NOP16, stronger effect = lower value 0.98 | [3] 1.05 | [4] 1.03 | [5] 1 | [6] 1.01 | locus YNL175C, strain NOP13, stronger effect = lower value 0.993 | locus YNL197C, strain WHI3, stronger effect = lower value 1.01 | locus YNL224C, strain SQS1, stronger effect = lower value 1 | [7] 1.01 | locus YOR083W, strain WHI5 (second series), stronger effect = lower value 1.03 | [8] 1

CCOC(=O)CSc1nc2cc(C(F)(F)F)cnc2n1C
inactive: [1] 0.984 | locus YBR229C, strain ROT2, stronger effect = lower value 0.98 | locus YDL101C, strain DUN1, stronger effect = lower value 1.01 | locus YDL134C, strain PPH21, stronger effect = lower value 0.975 | [2] 0.99 | locus YEL061C, strain CIN8, stronger effect = lower value 0.993 | locus YGR078C, strain PAC10, stronger effect = lower value 0.983 | [3] 1.01 | locus YHR030C, strain SLT2, stronger effect = lower value 0.909 | locus YHR087W, strain rtc3, stronger effect = lower value 0.96 | locus YJR043C, strain POL32, stronger effect = lower value 0.988 | [4] 0.997 | locus YKL190W, strain CNB1, stronger effect = lower value 1.01 | locus YLR039C, strain RIC1, stronger effect = lower value 1.05 | locus YLR058C, strain SHM2 (second series), stronger effect = lower value 0.985 | locus YLR085C, strain ARP6, stronger effect = lower value 1.04 | locus YLR262C, strain YPT6, stronger effect = lower value 1.03 | locus YML094W, strain GIM5, stronger effect = lower value 0.952 | locus YMR219W, strain ESC1, stronger effect = lower value 0.989 | [5] 0.99 | [6] 1.19 | locus YNL153C, strain GIM3, stronger effect = lower value 1 | locus YNL298W, strain CLA4 (second series), stronger effect = lower value 0.961 | [7] 0.982 | locus YNR030W, strain Alg12, stronger effect = lower value 0.988 | locus YOL006C, strain TOP1, stronger effect = lower value 0.942 | locus YPL055C, strain LGE1, stronger effect = lower value 0.981 | [8] 1.07 | locus YPR135W, strain CTF4, stronger effect = lower value 0.912
